Our source for the z-score and composite z-score values is PubChem BioAssay.

Unmarked numbers belong to inactive results.
Note: test concentration not given here.

Tested on in one assay: not listed separately
Description: MM1S myeloma cell viability, profiling panel, resazurin fluorescence, basal, 24 h, PK04 Diversity Set (AID 1174).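 Note: MM1S multiple myeloma cell line.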 The following applies: higher = more signal, called active from +8 up or from −8 down. On the technique in general: Alamar Blue is a resazurin reagent that responds to reducing activity.
For the compound `C=C[C@@H](C)[C@@H](OC(=O)Nc1ccc(SC)cc1)c1ccc(OCCO)cc1`, the z-score was -0.682.

As to `CC(C)C[C@@H]1NC(=O)CNC(=O)[C@@]23C(=O)N[C@@H](Cc4ccccc4)C2[C@H](C)[C@@]2(C)O[C@H]2C3/C=C/C/C=C\CNC1=O` (some centres not stated), the z-score was 0.339.

`Cc1c(NC(=O)/C(C#N)=C/c2ccccc2Cl)c(=O)n(-c2ccccc2)n1C`: the z-score was 0.242.

Consider `COCCCNC(=O)[C@@]1(c2ccc([N+](=O)[O-])cc2)CC(=O)N(C(C)C)[C@@H]1c1ccc(CO)cc1`, for which the z-score is 0.879.

As to `C=CCC(OC(C)=O)[C@@H]1[C@@H](N(Cc2cccc3ccccc23)C(=O)c2cccc3ccccc23)c2cc(OCCCO)ccc2N1C(=O)c1ccc2ccccc2c1` (some centres not stated), the z-score was 0.62.

Turning to `CC(C)C[C@@H]1NC(=O)[C@H]2C[C@@H](C(=O)NCCCCCN)[C@@H](c3cccc(OCCO)c3)N2C1=O`, the z-score was -0.178.

Consider `COC(=O)[C@@]1(Cc2ccccc2)[C@H]2c3cc(C(=O)N4CCCC4)n(CCSCCO)c3C[C@H]2CN1C(=O)c1ccccc1`, for which the z-score was -1.63.

As to `CCOC(=O)C1=C[C@@H](C(C)(C)C)N(S(=O)(=O)c2ccc(C)cc2)[C@H]1c1ccccc1`, the z-score was -0.562.

Consider `C=CCN1C(=O)[C@]2(O[C@H](CCO)[C@@H]([Si](C)(C)c3ccc(OC)cc3)[C@@H]2C)c2cc(NC(=O)c3ccc(OC)cc3)ccc21`, for which the z-score is -4.56.

With `COCCOC(=O)N1C(=O)[C@@]2(c3cc(C#Cc4ccc(OC)cc4)ccc31)[C@H](C(=O)NC[C@H](O)c1ccccc1)[C@H]1C(=O)O[C@H](c3ccccc3)[C@H](c3ccccc3)N1[C@@H]2c1ccc(OCCO)cc1`, the z-score is 0.0406.

On to `CCc1cccc(NC(=O)O[C@H]2[C@H](OC(=O)Nc3ccccc3)[C@H](OC(=O)Nc3ccccc3)[C@@H](OC)O[C@@H]2CO)c1`, for which the z-score is -4.46.

For a further assay, the target named is Dihydroorotate dehydrogenase (quinone), mitochondrial (Plasmodium falciparum (isolate 3D7)) (UniProt Q08210). Description: PfDHODH enzyme inhibitors, primary screen, biochemical, C-terminal His tag, absorbance 600 nm (AID 1175).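 Note: recombinant parasite enzyme with a five histidine tag at its C terminus.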 Conditions: DCIP absorbance 600 nm, higher = more signal, called active from +8 up or from −8 down.
Sequence of Dihydroorotate dehydrogenase (quinone), mitochondrial (Plasmodium falciparum (isolate 3D7)) (Q08210 whole entry, looked up): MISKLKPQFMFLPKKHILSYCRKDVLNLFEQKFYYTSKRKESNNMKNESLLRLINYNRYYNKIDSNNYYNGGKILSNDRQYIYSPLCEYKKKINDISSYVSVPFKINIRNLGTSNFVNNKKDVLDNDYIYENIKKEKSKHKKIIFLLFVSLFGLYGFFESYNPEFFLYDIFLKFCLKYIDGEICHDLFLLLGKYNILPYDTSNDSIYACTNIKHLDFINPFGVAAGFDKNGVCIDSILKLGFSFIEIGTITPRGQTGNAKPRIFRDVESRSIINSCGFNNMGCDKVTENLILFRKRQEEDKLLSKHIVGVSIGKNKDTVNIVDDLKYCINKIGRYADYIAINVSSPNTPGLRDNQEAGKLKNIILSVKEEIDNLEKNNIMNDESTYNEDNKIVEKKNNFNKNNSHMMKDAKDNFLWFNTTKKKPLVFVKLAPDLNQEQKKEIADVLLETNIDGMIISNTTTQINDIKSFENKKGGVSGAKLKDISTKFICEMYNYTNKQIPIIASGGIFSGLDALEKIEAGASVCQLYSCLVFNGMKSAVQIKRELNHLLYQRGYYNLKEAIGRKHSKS
For the compound `Cc1ccc(S[C@]2(C(=O)NC(C)C)CC(=O)N(C(C)C)[C@@H]2c2ccc(CO)cc2I)cc1`, the composite z-score is 0.0738.

`C=C(/C(=C/C[C@@H](OC(C)=O)c1ccc(CO)o1)c1cc(C(=O)OC)ccc1OC)C(C)C`: the composite z-score is -0.805.

Consider `COc1ccc(CCNC(=O)[C@@]2(Cc3ccccc3I)c3ccccc3C(=O)N(Cc3ccccc3Cl)[C@H]2c2ccc(CO)cc2)cc1`, for which the composite z-score was -0.902.

For `COCCCNC(=O)[C@@]1(Sc2ccc(C)cc2)CC(=O)N(Cc2ccccc2Cl)[C@@H]1c1ccc(CO)cc1I`, the composite z-score is -2.66.

Regarding `COc1cc(C(O)C2C=CC3C(=O)N(Cc4ccccc4)C(=O)C3N2n2cnnc2)cc(OC)c1OC` (configuration not stated), the composite z-score was -1.12.

Turning to `[N-]=[N+]=Nc1ccccc1C[C@]1(C(=O)NCc2ccccc2)COC(c2ccc(OCCCO)cc2)=N1`, the composite z-score is 0.363.

On to `Cc1ccc(S[C@]2(C(=O)NCc3ccccc3)CC(=O)N(Cc3cc(C(F)(F)F)cc(C(F)(F)F)c3)[C@@H]2c2ccc(CO)cc2I)cc1`, for which the composite z-score was -0.459.

In the case of `COc1cc2c(cc1OC)CN(C(=O)[C@@H]1[C@H]3C(=O)O[C@H](c4ccccc4)[C@H](c4ccccc4)N3[C@H](c3ccc(O)cc3)[C@@]13C(=O)Nc1ccc(C#CCCO)cc13)CC2`, the composite z-score is 0.838.

As for `Cc1ccccc1C(O)C1C=CC2C(=O)NC(=O)C2N1Nc1ccc(Cl)cc1Cl` (configuration not stated), the composite z-score is 0.107.

As for `C=CCC(OC(C)=O)[C@@H]1[C@@H](N(Cc2ccc(-c3cccc(C(F)(F)F)c3)o2)C(=O)c2ccc(C)cc2)c2cc(OCCCO)ccc2N1C(=O)Cc1ccc(OC)cc1` (some centres not stated), the composite z-score is -1.55.

For the compound `COc1ccc([Si](C)(C)[C@@H]2[C@@H](CC(=O)N3Cc4ccccc4C[C@H]3CO)O[C@]3(C(=O)N(Cc4ccc(N5CCC5=O)cc4)c4ccccc43)[C@H]2C)cc1`, the composite z-score was -3.

Regarding `Cc1ccc(S[C@]2(C(=O)NC(C)C)CC(=O)N(Cc3ccccc3Cl)[C@@H]2c2ccc(CO)cc2)cc1`, the composite z-score is -0.674.

For `CCOC(=O)C[C@H]1[C@H](OC(=O)c2ccc(-c3ccccc3)cc2)[C@@H](NC(=O)CC(C)C)c2cc(OCCCO)ccc2N1C(=O)c1ccccc1`, the composite z-score is 0.88.

Turning to `C=C(C(=O)CC[C@H](OC(=O)c1ccccc1-c1ccccc1C(=O)O)c1ccccc1OCCO)C(C)C`, the composite z-score is -0.169.

Take `COCCOC(=O)N1C(=O)[C@@]2(c3cc(C#CC4=CCCCC4)ccc31)[C@H](c1ccc(O)cc1)N1[C@H](c3ccccc3)[C@H](c3ccccc3)OC(=O)[C@H]1[C@@H]2C(=O)NC[C@H](O)c1ccccc1`: the composite z-score was -0.495.

As for `NC(=O)[C@H]1[C@@H]2C(=O)O[C@@H](c3ccccc3)[C@@H](c3ccccc3)N2[C@@H](c2ccc(O)cc2)[C@]12C(=O)Nc1ccc(C#CC3=CCCCC3)cc12`, the composite z-score was -0.146.

For the compound `CC1CC/C=C\[C@H]2OC34C=CCN(C(C)(C)C)C(=O)[C@H]3N(C(CO)C(C)C)C(=O)[C@@H]4C2C(=O)O1` (some centres not stated), the composite z-score is -6.62.

Take `O=C(NCCN1CCOCC1)[C@@H]1c2ccccc2C(=O)N(Cc2ccccc2)[C@H]1c1ccc(CO)cc1`: the composite z-score was -0.547.

Consider `CC(C)CCC[C@@H](C)[C@H]1CC[C@@]2(C)C3=C(CC[C@]12C)[C@@]1(C)CC[C@H](OC(=O)c2ccccc2)C(C)(C)C1CC3` (some centres not stated), for which the composite z-score was -1.48.

On to `C[C@]1(C(=O)O)c2ccccc2C(=O)N(Cc2ccc(OC(F)(F)F)cc2)[C@H]1c1ccc(CO)cc1`, for which the composite z-score is -0.295.

On to `C=CCNC(=O)[C@H]1[C@@H]2C(=O)O[C@@H](c3ccccc3)[C@@H](c3ccccc3)N2[C@@H](c2ccc(O)cc2)[C@]12C(=O)N(C(=O)OCCOC)c1ccc(C#CCC(C(=O)OC)C(=O)OC)cc12`, for which the composite z-score is 0.638.

Consider `CCCNC(=O)[C@@]1(Sc2ccc(C)cc2)CC(=O)N(C(C)C)[C@@H]1c1ccc(CO)cc1I`, for which the composite z-score was -0.5.

For `COc1ccc([Si](C)(C)[C@H]2[C@H](CCO)O[C@@]3(C(=O)N(Cc4ccccc4)c4ccc(N5CCOC5=O)cc43)[C@@H]2C)cc1`, the composite z-score was 0.0738.

Regarding `C=CC1c2cc(O)c(OC)cc2CCN1Cc1ccc([N+](=O)[O-])o1` (configuration not stated), the composite z-score is 0.294.

With `CCCCC(=O)N(CCN1CCOCC1)[C@@H]1CC(C(=O)NCCO)=C[C@H](Oc2c(I)cc(CO)cc2OC)[C@H]1O`, the composite z-score was 0.229.

With `C=C[C@@H](C)[C@@H](OC(=O)Nc1ccc(SC)cc1)c1ccc(OCCO)cc1`, the composite z-score is 0.05.

As for `CC(C)C[C@@H]1NC(=O)CNC(=O)[C@@]23C(=O)N[C@@H](Cc4ccccc4)C2[C@H](C)[C@@]2(C)O[C@H]2C3/C=C/C/C=C\CNC1=O` (some centres not stated), the composite z-score is 0.084.

For the compound `Cc1c(NC(=O)/C(C#N)=C/c2ccccc2Cl)c(=O)n(-c2ccccc2)n1C`, the composite z-score was -1.73.

In the case of `COCCCNC(=O)[C@@]1(c2ccc([N+](=O)[O-])cc2)CC(=O)N(C(C)C)[C@@H]1c1ccc(CO)cc1`, the composite z-score is -0.499.

As for `C=CCC(OC(C)=O)[C@@H]1[C@@H](N(Cc2cccc3ccccc23)C(=O)c2cccc3ccccc23)c2cc(OCCCO)ccc2N1C(=O)c1ccc2ccccc2c1` (some centres not stated), the composite z-score is -0.29.

Turning to `CC(C)C[C@@H]1NC(=O)[C@H]2C[C@@H](C(=O)NCCCCCN)[C@@H](c3cccc(OCCO)c3)N2C1=O`, the composite z-score is -1.36.

For `COC(=O)[C@@]1(Cc2ccccc2)[C@H]2c3cc(C(=O)N4CCCC4)n(CCSCCO)c3C[C@H]2CN1C(=O)c1ccccc1`, the composite z-score was -0.337.

As for `CCOC(=O)C1=C[C@@H](C(C)(C)C)N(S(=O)(=O)c2ccc(C)cc2)[C@H]1c1ccccc1`, the composite z-score was -0.294.

On to `C=CCN1C(=O)[C@]2(O[C@H](CCO)[C@@H]([Si](C)(C)c3ccc(OC)cc3)[C@@H]2C)c2cc(NC(=O)c3ccc(OC)cc3)ccc21`, for which the composite z-score is -0.224.

On to `COCCOC(=O)N1C(=O)[C@@]2(c3cc(C#Cc4ccc(OC)cc4)ccc31)[C@H](C(=O)NC[C@H](O)c1ccccc1)[C@H]1C(=O)O[C@H](c3ccccc3)[C@H](c3ccccc3)N1[C@@H]2c1ccc(OCCO)cc1`, for which the composite z-score is 1.86.

As for `CCc1cccc(NC(=O)O[C@H]2[C@H](OC(=O)Nc3ccccc3)[C@H](OC(=O)Nc3ccccc3)[C@@H](OC)O[C@@H]2CO)c1`, the composite z-score is 0.0661.
